# Legend:
# Assay in all cases: DAPPL (digital affinity profiling via proximity ligation, sequencing); 10 mM Tris-HCl pH 7.5, 50 mM NaCl, 1 mM DTT, 4% glycerol, room temperature, 30 min; GST-TFs on glutathione beads, 16-mer random dsDNA library, 0.1% formaldehyde crosslink after washing; high values mean tight binding
# [1] = biological target: T1, FLI1 (Homo sapiens, UniProt Q01543 1-452); settings: protein: recombinant; tags: N-terminal GST; dsDNA, one strand shown
# T1 sequence: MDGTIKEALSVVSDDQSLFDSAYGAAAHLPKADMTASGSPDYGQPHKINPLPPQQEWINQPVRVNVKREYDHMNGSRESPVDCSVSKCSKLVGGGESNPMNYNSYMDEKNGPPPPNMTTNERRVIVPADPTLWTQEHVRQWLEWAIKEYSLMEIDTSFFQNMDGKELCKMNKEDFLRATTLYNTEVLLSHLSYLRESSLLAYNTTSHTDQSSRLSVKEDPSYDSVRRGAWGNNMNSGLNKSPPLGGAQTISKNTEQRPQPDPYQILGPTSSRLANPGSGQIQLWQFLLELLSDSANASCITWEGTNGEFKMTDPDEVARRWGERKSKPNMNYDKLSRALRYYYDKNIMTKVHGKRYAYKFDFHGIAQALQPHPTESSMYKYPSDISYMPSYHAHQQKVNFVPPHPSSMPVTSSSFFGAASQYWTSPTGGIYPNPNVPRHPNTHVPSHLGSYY
# In short: (§1)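 Sequencing on an Illumina NextSeq500 followed washing, crosslinking with 0.1% formaldehyde, proximity ligation (BsaI/T4 ligase, 1 h, 37 °C) and PCR amplification of pools that had been incubated for 30 min at room temperature with 200 nmole of a random double-stranded 16-mer DNA library in Tris/NaCl/DTT/glycerol buffer. Each pool held DNA-barcoded human transcription factors, expressed in yeast as GST fusions and captured on glutathione beads, plus a tag-only sample. Binding signal is a hexamer's read frequency for a factor divided by its frequency in the tag-only sample.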
# [2] = biological target: T2, ELK1 (Homo sapiens, UniProt P19419 1-428); settings: protein: recombinant; tags: N-terminal GST; dsDNA, one strand shown
# T2 sequence: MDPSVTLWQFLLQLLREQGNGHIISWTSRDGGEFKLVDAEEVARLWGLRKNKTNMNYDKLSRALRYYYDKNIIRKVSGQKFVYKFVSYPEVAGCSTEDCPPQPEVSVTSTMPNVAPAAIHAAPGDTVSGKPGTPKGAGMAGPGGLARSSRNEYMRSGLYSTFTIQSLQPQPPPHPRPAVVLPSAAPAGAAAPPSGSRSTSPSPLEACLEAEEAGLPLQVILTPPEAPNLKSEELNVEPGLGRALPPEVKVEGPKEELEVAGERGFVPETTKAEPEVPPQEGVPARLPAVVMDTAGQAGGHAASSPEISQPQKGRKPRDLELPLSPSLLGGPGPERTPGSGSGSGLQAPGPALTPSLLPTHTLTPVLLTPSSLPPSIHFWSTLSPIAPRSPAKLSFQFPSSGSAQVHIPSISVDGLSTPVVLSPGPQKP
# In short: as §1
# [3] = biological target: T3, GABPA (Homo sapiens, UniProt Q06546 1-454); settings: protein: recombinant; tags: N-terminal GST; dsDNA, one strand shown
# T3 sequence: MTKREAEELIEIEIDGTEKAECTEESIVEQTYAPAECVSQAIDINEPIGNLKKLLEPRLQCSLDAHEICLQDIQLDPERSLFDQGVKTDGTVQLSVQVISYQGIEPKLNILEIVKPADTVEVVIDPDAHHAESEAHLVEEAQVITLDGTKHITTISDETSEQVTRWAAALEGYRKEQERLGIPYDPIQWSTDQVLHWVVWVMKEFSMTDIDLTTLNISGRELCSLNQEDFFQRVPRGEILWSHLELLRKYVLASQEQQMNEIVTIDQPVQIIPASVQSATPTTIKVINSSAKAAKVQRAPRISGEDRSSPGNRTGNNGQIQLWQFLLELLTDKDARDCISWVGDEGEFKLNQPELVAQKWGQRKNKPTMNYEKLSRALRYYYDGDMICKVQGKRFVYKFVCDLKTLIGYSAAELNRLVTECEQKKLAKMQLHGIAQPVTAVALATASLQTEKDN
# In short: as §1
# [4] = biological target: T4, ERG (Homo sapiens, UniProt P11308 1-479); settings: protein: recombinant; tags: N-terminal GST; dsDNA, one strand shown
# T4 sequence: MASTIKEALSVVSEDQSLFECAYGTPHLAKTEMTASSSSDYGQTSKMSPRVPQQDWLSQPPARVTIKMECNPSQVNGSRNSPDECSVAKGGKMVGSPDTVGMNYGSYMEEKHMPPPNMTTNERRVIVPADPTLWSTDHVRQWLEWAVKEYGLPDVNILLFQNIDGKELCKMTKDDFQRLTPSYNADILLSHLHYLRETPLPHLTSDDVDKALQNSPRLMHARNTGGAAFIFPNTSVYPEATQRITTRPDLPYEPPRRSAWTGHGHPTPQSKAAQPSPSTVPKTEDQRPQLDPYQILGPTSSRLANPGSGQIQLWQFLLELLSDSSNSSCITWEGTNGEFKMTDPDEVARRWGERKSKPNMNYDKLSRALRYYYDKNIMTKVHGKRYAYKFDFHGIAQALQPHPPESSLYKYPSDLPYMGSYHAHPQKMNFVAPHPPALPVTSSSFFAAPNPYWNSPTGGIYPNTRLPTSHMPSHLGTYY
# In short: as §1
# [5] = biological target: ELF1 (Homo sapiens, UniProt P32519 1-619); settings: protein: recombinant; tags: N-terminal GST; dsDNA, one strand shown
# Chain of ELF1 (P32519 whole entry): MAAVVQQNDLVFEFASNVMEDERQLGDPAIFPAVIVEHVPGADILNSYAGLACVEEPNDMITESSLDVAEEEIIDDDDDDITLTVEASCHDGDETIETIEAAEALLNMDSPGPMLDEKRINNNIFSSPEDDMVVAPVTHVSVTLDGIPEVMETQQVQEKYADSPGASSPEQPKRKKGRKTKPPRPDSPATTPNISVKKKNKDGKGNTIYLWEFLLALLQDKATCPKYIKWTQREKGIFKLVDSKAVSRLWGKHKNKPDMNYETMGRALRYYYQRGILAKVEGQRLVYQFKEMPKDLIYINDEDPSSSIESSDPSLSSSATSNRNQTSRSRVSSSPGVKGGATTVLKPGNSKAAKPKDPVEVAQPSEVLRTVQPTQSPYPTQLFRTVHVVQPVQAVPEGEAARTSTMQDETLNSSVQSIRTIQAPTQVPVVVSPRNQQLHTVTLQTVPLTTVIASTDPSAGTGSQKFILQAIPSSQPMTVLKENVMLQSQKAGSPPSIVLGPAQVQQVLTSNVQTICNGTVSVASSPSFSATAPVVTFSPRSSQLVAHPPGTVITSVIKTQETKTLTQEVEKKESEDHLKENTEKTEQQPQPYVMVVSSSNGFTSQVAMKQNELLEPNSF
# In short: as §1
# [6] = biological target: T5, EHF (Homo sapiens, UniProt Q9NZC4 1-300); settings: protein: recombinant; tags: N-terminal GST; dsDNA, one strand shown
# T5 sequence: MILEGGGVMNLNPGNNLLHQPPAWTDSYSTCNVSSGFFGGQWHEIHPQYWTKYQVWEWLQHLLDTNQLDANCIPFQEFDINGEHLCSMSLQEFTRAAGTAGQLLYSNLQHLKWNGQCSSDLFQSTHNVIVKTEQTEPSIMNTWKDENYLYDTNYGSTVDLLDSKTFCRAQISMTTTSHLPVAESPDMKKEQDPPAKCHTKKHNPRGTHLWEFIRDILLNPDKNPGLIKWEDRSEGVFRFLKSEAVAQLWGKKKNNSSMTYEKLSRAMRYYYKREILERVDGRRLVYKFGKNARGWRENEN
# In short: as §1
# [7] = biological target: SPI1 (Homo sapiens, UniProt P17947 1-270); settings: protein: recombinant; tags: N-terminal GST; dsDNA, one strand shown
# In short: as §1
# [8] = biological target: SPIB (Homo sapiens, UniProt Q01892 1-262); settings: protein: recombinant; tags: N-terminal GST; dsDNA, one strand shown
# Chain of SPIB (Q01892 whole entry): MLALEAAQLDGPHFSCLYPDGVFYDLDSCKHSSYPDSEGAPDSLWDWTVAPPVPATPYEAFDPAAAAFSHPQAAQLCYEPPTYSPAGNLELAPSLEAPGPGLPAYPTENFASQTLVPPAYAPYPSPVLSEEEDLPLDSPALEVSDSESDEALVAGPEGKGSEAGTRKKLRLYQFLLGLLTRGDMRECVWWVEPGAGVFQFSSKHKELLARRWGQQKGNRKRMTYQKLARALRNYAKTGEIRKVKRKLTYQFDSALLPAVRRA
# In short: as §1
# [9] = biological target: T6, ELK3 (Homo sapiens, UniProt P41970 1-407); settings: protein: recombinant; tags: N-terminal GST; dsDNA, one strand shown
# T6 sequence: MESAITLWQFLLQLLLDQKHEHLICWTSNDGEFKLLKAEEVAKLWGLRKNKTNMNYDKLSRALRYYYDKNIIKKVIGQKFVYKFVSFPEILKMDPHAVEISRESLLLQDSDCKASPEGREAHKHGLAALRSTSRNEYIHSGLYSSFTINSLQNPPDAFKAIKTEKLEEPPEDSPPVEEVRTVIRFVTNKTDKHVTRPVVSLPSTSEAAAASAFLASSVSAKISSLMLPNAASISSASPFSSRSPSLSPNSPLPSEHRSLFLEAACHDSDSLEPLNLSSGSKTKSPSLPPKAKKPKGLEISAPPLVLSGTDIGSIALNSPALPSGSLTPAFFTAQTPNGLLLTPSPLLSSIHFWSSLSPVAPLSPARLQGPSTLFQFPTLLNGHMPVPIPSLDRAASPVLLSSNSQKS
# In short: as §1
# [10] = biological target: T7, FEV (Homo sapiens, UniProt Q99581 1-238); settings: protein: recombinant; tags: N-terminal GST; dsDNA, one strand shown
# T7 sequence: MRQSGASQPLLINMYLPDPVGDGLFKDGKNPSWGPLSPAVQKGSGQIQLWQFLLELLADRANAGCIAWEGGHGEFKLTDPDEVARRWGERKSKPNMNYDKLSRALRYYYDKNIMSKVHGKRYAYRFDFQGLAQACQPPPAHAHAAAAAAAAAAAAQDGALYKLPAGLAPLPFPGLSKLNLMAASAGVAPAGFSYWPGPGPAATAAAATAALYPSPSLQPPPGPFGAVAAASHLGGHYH
# In short: as §1
# [11] = biological target: ETV5 (Homo sapiens, UniProt P41161 1-510); settings: protein: recombinant; tags: N-terminal GST; dsDNA, one strand shown
# Chain of ETV5 (P41161 whole entry): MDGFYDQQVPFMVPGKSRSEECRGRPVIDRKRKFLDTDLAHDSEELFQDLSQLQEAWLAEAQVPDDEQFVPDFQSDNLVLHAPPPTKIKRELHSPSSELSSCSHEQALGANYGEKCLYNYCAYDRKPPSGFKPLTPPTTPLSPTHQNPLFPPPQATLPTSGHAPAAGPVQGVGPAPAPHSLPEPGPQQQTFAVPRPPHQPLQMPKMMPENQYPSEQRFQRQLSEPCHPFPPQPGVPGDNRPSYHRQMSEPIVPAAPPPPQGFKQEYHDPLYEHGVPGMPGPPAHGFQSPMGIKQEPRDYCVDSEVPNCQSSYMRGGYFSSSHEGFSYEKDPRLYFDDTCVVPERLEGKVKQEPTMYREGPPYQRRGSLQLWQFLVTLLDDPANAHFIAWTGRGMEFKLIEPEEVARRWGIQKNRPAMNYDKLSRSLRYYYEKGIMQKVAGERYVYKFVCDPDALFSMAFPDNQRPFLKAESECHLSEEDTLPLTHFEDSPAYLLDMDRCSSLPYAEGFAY
# In short: as §1
# [12] = biological target: HSF1 (Homo sapiens, UniProt Q00613 1-529); settings: protein: recombinant; tags: N-terminal GST; chain copies: 3; dsDNA, one strand shown
# Chain of HSF1 (Q00613 whole entry): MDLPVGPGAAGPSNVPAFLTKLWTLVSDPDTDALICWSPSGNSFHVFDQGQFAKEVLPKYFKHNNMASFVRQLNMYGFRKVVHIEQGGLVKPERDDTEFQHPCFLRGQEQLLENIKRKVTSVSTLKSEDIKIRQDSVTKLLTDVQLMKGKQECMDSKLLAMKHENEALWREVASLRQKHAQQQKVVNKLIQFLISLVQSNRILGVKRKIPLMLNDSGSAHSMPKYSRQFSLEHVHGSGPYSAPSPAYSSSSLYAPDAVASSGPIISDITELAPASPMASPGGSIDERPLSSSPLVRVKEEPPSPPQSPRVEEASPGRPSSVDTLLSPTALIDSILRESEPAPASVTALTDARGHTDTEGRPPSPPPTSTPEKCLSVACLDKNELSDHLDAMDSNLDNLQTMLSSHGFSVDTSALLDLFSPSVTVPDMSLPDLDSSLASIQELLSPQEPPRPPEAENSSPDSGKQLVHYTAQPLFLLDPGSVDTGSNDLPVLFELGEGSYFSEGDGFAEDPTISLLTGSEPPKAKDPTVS
# In short: as §1
# [13] = biological target: T8, SPIC (Homo sapiens, UniProt Q8N5J4 1-248); settings: protein: recombinant; tags: N-terminal GST; dsDNA, one strand shown
# T8 sequence: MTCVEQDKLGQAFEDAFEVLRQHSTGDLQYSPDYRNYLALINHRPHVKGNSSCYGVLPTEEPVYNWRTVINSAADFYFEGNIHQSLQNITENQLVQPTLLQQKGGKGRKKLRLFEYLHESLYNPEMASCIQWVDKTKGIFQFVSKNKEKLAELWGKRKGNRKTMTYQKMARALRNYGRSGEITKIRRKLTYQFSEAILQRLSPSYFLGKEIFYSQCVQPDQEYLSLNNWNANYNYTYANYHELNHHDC
# In short: as §1
# [14] = biological target: ELF4 (Homo sapiens, UniProt Q99607 1-663); settings: protein: recombinant; tags: N-terminal GST; dsDNA, one strand shown
# Chain of ELF4 (Q99607 whole entry): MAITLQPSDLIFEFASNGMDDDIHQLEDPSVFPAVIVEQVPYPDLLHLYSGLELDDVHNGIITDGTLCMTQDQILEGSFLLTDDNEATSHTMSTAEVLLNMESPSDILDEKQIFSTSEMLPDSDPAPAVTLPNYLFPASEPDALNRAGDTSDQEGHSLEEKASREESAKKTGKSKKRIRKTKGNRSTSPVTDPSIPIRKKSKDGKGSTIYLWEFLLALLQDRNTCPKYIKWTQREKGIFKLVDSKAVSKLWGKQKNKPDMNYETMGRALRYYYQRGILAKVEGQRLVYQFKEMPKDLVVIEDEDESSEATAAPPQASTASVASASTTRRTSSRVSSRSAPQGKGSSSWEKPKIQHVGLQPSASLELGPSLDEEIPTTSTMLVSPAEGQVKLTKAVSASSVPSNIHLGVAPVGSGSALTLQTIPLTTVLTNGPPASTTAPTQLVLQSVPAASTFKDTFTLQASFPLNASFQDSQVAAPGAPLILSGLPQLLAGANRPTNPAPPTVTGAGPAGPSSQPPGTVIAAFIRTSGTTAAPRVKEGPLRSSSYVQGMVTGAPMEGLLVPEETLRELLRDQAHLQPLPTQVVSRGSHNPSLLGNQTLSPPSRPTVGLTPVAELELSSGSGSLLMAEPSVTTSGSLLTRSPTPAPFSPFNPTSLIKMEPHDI
# In short: as §1
# [15] = biological target: T9, ELK4 (Homo sapiens, UniProt P28324-2 1-405); settings: protein: recombinant; tags: N-terminal GST; dsDNA, one strand shown
# T9 sequence: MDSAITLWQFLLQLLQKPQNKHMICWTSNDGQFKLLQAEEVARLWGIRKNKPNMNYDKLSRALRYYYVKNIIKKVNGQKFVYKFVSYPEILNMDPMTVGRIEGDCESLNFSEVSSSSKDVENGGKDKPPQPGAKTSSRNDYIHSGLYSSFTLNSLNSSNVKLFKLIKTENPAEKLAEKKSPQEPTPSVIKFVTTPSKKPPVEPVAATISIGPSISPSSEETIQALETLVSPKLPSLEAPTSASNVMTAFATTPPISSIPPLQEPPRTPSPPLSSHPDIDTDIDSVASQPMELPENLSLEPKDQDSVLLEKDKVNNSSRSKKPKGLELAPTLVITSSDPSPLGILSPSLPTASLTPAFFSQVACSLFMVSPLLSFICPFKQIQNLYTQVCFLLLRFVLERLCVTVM
# In short: as §1
# [16] = biological target: T10, ETV2 (Homo sapiens, UniProt O00321 1-342); settings: protein: recombinant; tags: N-terminal GST; dsDNA, one strand shown
# T10 sequence: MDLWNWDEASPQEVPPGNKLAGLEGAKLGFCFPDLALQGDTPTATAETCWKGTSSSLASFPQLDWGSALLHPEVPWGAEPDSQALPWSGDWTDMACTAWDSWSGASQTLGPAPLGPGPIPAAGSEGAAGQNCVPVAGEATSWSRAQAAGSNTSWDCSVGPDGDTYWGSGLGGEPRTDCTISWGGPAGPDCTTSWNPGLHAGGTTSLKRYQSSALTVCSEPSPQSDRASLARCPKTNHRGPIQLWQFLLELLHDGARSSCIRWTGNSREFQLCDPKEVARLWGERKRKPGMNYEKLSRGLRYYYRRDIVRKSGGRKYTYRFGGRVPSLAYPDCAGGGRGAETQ
# In short: as §1
# [17] = biological target: T11, ELF3 (Homo sapiens, UniProt P78545 1-371); settings: protein: recombinant; tags: N-terminal GST; dsDNA, one strand shown
# T11 sequence: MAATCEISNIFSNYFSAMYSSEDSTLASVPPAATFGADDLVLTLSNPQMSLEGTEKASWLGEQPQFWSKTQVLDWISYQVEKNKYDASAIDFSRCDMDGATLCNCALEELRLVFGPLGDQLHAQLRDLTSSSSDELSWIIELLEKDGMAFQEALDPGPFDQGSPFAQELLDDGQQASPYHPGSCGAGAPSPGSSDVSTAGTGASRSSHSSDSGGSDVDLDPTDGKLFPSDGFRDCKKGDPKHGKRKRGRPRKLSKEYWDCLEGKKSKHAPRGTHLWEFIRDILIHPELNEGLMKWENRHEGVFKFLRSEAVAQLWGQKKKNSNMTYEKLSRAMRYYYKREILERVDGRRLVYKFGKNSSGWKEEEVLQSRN
# In short: as §1
# [18] = biological target: CRX (Homo sapiens, UniProt O43186 1-299); settings: protein: recombinant; tags: N-terminal GST; dsDNA, one strand shown
# Chain of CRX (O43186 whole entry): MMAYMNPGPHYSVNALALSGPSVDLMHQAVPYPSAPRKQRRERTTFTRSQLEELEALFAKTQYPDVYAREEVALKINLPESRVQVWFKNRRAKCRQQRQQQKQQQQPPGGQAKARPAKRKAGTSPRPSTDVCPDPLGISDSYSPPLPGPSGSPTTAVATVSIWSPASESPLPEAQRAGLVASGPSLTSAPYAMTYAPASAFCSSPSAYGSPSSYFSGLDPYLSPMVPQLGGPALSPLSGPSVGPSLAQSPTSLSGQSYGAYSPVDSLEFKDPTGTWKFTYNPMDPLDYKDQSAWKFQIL
# In short: as §1
# [19] = biological target: ETV1 (Homo sapiens, UniProt P50549 1-477); settings: protein: recombinant; tags: N-terminal GST; dsDNA, one strand shown
# Chain of ETV1 (P50549 whole entry): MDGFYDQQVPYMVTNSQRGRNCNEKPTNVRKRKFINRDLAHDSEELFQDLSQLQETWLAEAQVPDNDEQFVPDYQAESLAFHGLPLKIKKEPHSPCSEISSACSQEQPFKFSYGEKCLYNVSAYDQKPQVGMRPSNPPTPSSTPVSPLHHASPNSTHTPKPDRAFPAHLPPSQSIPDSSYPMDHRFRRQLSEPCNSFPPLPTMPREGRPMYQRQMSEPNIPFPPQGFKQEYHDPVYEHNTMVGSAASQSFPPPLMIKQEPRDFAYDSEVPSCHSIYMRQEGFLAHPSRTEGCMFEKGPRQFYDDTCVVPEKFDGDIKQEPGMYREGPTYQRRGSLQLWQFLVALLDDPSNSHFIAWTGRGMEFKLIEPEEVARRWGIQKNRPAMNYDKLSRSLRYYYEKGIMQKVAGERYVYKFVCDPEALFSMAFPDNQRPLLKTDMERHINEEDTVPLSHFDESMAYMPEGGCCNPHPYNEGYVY
# In short: as §1
sequence,measurement,setting,value
CTCCTC,binding signal,[1],"1.36 fold enrichment (6-mer frequency, TF over GST control)"
same,binding signal,[2],"1.38 fold enrichment (6-mer frequency, TF over GST control)"
same,binding signal,[3],"1.39 fold enrichment (6-mer frequency, TF over GST control)"
same,binding signal,[4],"1.26 fold enrichment (6-mer frequency, TF over GST control)"
same,binding signal,[5],"1.32 fold enrichment (6-mer frequency, TF over GST control)"
same,binding signal,[6],"1.54 fold enrichment (6-mer frequency, TF over GST control)"
same,binding signal,[7],"1.39 fold enrichment (6-mer frequency, TF over GST control)"
same,binding signal,[8],"1.4 fold enrichment (6-mer frequency, TF over GST control)"
same,binding signal,[9],"1.31 fold enrichment (6-mer frequency, TF over GST control)"
same,binding signal,[10],"1.37 fold enrichment (6-mer frequency, TF over GST control)"
same,binding signal,[11],"1.23 fold enrichment (6-mer frequency, TF over GST control)"
same,binding signal,[12],"1.16 fold enrichment (6-mer frequency, TF over GST control)"
same,binding signal,[13],"1.3 fold enrichment (6-mer frequency, TF over GST control)"
same,binding signal,[14],"1.47 fold enrichment (6-mer frequency, TF over GST control)"
same,binding signal,[15],"1.41 fold enrichment (6-mer frequency, TF over GST control)"
same,binding signal,[16],"1.39 fold enrichment (6-mer frequency, TF over GST control)"
same,binding signal,[17],"1.3 fold enrichment (6-mer frequency, TF over GST control)"
same,binding signal,[18],"1.08 fold enrichment (6-mer frequency, TF over GST control)"
same,binding signal,[19],"1.39 fold enrichment (6-mer frequency, TF over GST control)"

# — PMC7862700, “An all-to-all approach to the identification of sequence-specific readers for epigenetic DNA modifications on cytosine”
